A selection: hits, their analogues and other compounds. The true share with any hit is near 2.6%.
HSP90 inh – inhibitors of HSP90 luciferase refolding in rabbit reticulocyte lysate | luciferase refolding luminescence, 3 h | inhibition, % at 5.6 µM | 290,000 compounds, 0.91% hits | AID 1789;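 active means inhibition above the screen-wide mean plus 3 SD, computed separately per campaign, cut at about 16% in these data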;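 further: 0% = DMSO wells and 100% = 60 µM geldanamycin wells; inhibitors lower the luminescence because luciferase stays unfolded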
TROY NFkB inh – inhibitors of TROY-dependent NF-kB signaling. Q293 LMP1-TROYcd NF-kB luciferase reporter, 4 h. inhibition, % at 10 µM. 360,000 compounds, 0.98% hits. AID 1347056;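 active means compounds whose plate-normalised and pattern-corrected inhibition of the luciferase reporter signal at the single screening dose is 50% or more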
LGR2 inh – Drosophila LGR2 receptor signaling inhibition; HEK293 LGR2, CRE-luciferase, bursicon-stimulated, 4 h; inhibition, % at 9.99 µM; 380,000 compounds, 0.35% hits;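 active means drop in luminescence signal, shown as inhibition above about 50% in the replicate tests, limit read from the data, passing the limit was not always enough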;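 further: agonist challenge used bursicon conditioned medium at about half maximal strength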
TWEAK-Fn14 inh – blocks TWEAK-Fn14 interaction in a reporter cell assay; inhibition, % at 10 µM; TWEAK-stimulated Fn14 reporter cells, luciferase luminescence, 8 h; 360,000 compounds, 2% hits; in the data active means inhibition above about 50%
EBV LMP1 NFkB – Epstein-Barr LMP1 NF-kappaB reporter inhibition. 350,000 compounds, 0.69% hits. inhibition, % at 12.5 µM. LMP1-induced NF-kappaB luciferase reporter cells, luminescence; in the data active means inhibition above about 41%;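 further: 0% = neutral control wells and 100% = reference inhibitor control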
aDG glyco act – alpha-DG glycosylation activation; Pro5-aDG cells, alpha-DG glycosylation AlphaScreen (IIH6); 0% Pro5, 100% B10-LARGE cell signal; activation, % at 10 µM; 360,000 compounds, 0.22% hits; AID 624168;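 active means activation of at least 8% versus controls, or a plate z-score of at least 8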;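 further: Pro5 are CHO cells carrying HIG-tagged alpha-DG that lacks glycosylation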
An asterisk follows results filed as active; ? = inconclusive; nt = no result given; ! = not active in a repeat.

SMILES	HSP90 inh	TROY NFkB inh	LGR2 inh	TWEAK-Fn14 inh	EBV LMP1 NFkB	aDG glyco act
CC(=O)OC1(C)CC(C)C(=O)C(C(O)CC2CC(=O)NC(=O)C2)C1 (configuration not stated)	nt	86*	nt	103*	89*	4
O=C(Cc1cccnc1)N1CCCCN2[C@H](C1)[C@@H](c1ccc(/C=C/c3ccccc3)cc1)[C@@H]2CO	nt	nt	6	nt	nt	nt
N#Cc1ncc(N=Cc2ccc(N(CCCl)CCCl)cc2)s1	nt	21	-3	53*	59*	0
CN1CCN(CC(=O)Nc2ccc(Cl)cc2C(=O)c2ccccc2)CC1	0	-4	nt	-1	-2	0
CCOP(=O)(CCP(=O)(OCC)OCC)OCC.C[CH2][Sn]([Cl])([Cl])[CH2]C	nt	41	23	58*	-2	0
CCCNC(=O)[C@H]1[C@H](CO)[C@H]2Cn3c(cccc3=O)[C@@H]1N2CCC	nt	nt	7	nt	nt	nt
COC(=O)[C@@H]1[C@@H](CO)[C@@H]2Cn3c(ccc(C4=CCCCC4)c3=O)[C@H]1N2Cc1ccccc1OC	nt	nt	-2	nt	nt	nt
COC(=O)[C@@H]1[C@@H](CO)[C@@H]2Cn3c(ccc(C4=CCCC4)c3=O)[C@H]1N2Cc1ccccn1	nt	nt	12	nt	nt	nt
CC(C)n1c(O)c(C2c3cc(Cl)ccc3Oc3[nH]c(=O)n(C(C)C)c(=O)c32)c(=O)[nH]c1=O (configuration not stated)	7	20	nt	100*	0	0
CC(=O)OC(C)(C)/C=C/C(=O)[C@](C)(O)[C@H]1[C@H](O)C[C@@]2(C)[C@@H]3CC=C4[C@H](C[C@H](O)C(=O)C4(C)C)[C@]3(C)C(=O)C[C@]12C	0	62*	nt	65*	51*	3
CC[n+]1c(/C=C/C=C/c2ccc(N(C)C)cc2)sc2ccccc21	2	52*	36	56*	39	2
COc1cc(C=C2C(=O)NC(=O)NC2=O)ccc1OCc1ccc([N+](=O)[O-])cc1	1	-20	-33	-2	-24	0
CCOc1ccc(-c2cc(C)[n+](CCO)c(-c3ccc(OCC)cc3)c2)cc1	1	19	-11	7	-1	0
COC(=O)C1=Nc2ccccc2/C1=C\c1c(O)n(-c2ccc(Br)cc2)c(=O)[nH]c1=O	0	-2	nt	59*	2	0
C#CCCC[C@@H]1OC(=O)CNC(=O)C([C@@H](C)CC)NC(=O)[C@@H]2CCCN2C(=O)C([C@@H](C)CC)OC(=O)[C@H](Cc2ccccc2)N(C)C(=O)[C@H](C(C)C)NC(=O)C1(C)C (some centres not stated)	nt	9	10	4	nt	0
CN1C(=O)/C(=C/c2cccn2-c2ccc3ccccc3c2)C(=O)NC1=S	6	-2	nt	8	19	1
COC(=O)C1C(OC(=O)c2ccccc2)CC2CCC1[N+]2(C)C (configuration not stated)	nt	nt	-4	nt	nt	nt
CC[C@@]1(O)C(=O)OCc2c1cc1n(c2=O)Cc2cc3c(NC(=O)CN)cccc3nc2-1	-1	19	21	-9	77*	0
C[N+]1(C)[C@@H]2CC[C@H]1CC(OC(=O)C(c1ccccc1)c1ccccc1)C2 (some centres not stated)	-1	-1	0	15	-2	0
CC[C@H]1CN2CCC1C[C@H]2[C@H](O)c1ccnc2ccc(OC)cc12 (some centres not stated)	nt	-6	nt	-11	69*	0
O=C(O)[C@@H]1[C@@H](CO)[C@@H]2Cn3c(ccc(C4=CCCCC4)c3=O)[C@H]1N2CCc1ccccc1	nt	nt	-8	nt	nt	nt
COc1ccc(OC(=O)N(C)C[C@H]2OCc3ccccc3-c3c(n(C)c4ccccc34)C(=O)N([C@@H](C)CO)C[C@@H]2C)cc1	nt	nt	13	nt	nt	nt
CCCN1[C@@H]2c3ccc(-c4ccc(OC)cc4)c(=O)n3C[C@H]1[C@H](CO)[C@H]2C(=O)OC	nt	nt	-1	nt	nt	nt
Nc1cc(Cl)c2nonc2c1[N+](=O)[O-]	2	70*	5	58*	0	-1
CCOC(=O)C1C(OC(=O)c2ccccc2)CC2CCC1N2C (configuration not stated)	nt	-7	8	-6	73*	0
SMILES	HSP90 inh	TROY NFkB inh	LGR2 inh	TWEAK-Fn14 inh	EBV LMP1 NFkB	aDG glyco act
CN1C2CCC1C(C(=O)O)C(OC(=O)c1ccccc1)C2 (configuration not stated)	nt	-11	-10	2	-4	0
Cc1cccc(Cn2cc(C=O)c3ccccc32)c1	1	26	14	25	51*	0
C[C@H]1CCC/C=C/[C@@H]2C[C@H](O)C[C@H]2[C@H](O)/C=C/C(=O)O1	nt	-66	17	55*!	-119	0
CCN1/C(=C\C=C\C2=[N+](CC)c3ccccc3C2(C)C)C(C)(C)c2ccccc21	6	65*	nt	100*	71*	1
Cc1ccc(OC(=O)N(C)C[C@@H]2OCc3ccccc3-c3c(n(C)c4ccccc34)C(=O)N([C@@H](C)CO)C[C@@H]2C)cc1	nt	nt	22	nt	nt	nt
Cc1ccccc1CN1Cc2cnnn2-c2ccccc2C1C#N (configuration not stated)	nt	56*	?	96*	13	0
O=[N+]([O-])c1c(Cl)c(Cl)c(Cl)c(Cl)c1Cl	nt	-1	15	5	3	0
Cc1ccccc1-c1ccc([C@@H]2[C@H](CO)N3CCCCN(C(=O)Cc4ccccn4)C[C@@H]23)cc1	nt	nt	1	nt	nt	nt
CCC1(OC(=O)CN)C(=O)OCc2c1cc1n(c2=O)Cc2cc3ccccc3nc2-1 (configuration not stated)	4	69*	96*	82*	81*	0
COC(=O)[C@H]1[C@H](CO)[C@H]2Cn3c(ccc(C4=CCCC4)c3=O)[C@@H]1N2CC1CCCCC1	nt	nt	-9	nt	nt	nt
C[C@@H]1CN([C@H](C)CO)C(=O)c2c(c3ccccc3n2C)-c2ccccc2CO[C@@H]1CN(C)C(=O)Oc1ccccc1	nt	nt	18	nt	nt	nt
CC=Cc1ccc2n(c1=O)C[C@@H]1[C@@H](CO)[C@H](C(=O)N(C)C)N[C@H]21 (mixture of isomers)	nt	nt	13	nt	nt	nt
CCCCCCn1c(N)c(C(=O)NCCN2CCOCC2)c2nc3ccccc3nc21	0	nt	nt	56*	1	0
COC(=O)C1C2CC[C@@H](CC1OC(=O)c1ccccc1)N2 (some centres not stated)	nt	-11	nt	4	90*	0
C=C(CO)CC1CC(O)[C@]2(C)OC3CC4OC5C[C@]6(C)O[C@]7(C)CCC8OC9C[C@]%10(C)OC%11C(C)=CC(=O)OC%11CC%10OC9C[C@@H](C)C8OC7CC6O[C@]5(C)C/C=C\C4OC3CC2O1 (some centres not stated)	2	-6	8	-2	3	0
O=c1[nH]c2ccccc2n1C1CCN(C(CCc2ccccc2)c2nnnn2-c2ccc3c(c2)OCCO3)CC1 (configuration not stated)	nt	59*	92*	70*	nt	0

Compound activity from PubChem.
